Assay results as given in PubChem BioAssay (Tox21).
Inconclusive results are not listed. Calls of active or inactive are those of the source. Calls come from the whole dose curve; as a rule, active = well fitted curve in the direction sought with a large enough effect in the repeat runs; inconclusive = weak or mixed curves; inactive = no such curve, though single readings can be large; an effect the other way counts as inactive or inconclusive.

Assays:
[1] = A CellTox Green Cytotoxicity Assay to monitor cytotoxicity in HEK293 cells - 40 hour (AID 1224871); note: nearly all actives have a fitted effect of over 45% in size; note: potency is the fitted concentration of half-maximal effect
In short: (§1)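 Fluorescence from a DNA-binding dye excluded by viable cells was measured repeatedly in the same HEK293 wells (600 cells/well) during continuous compound exposure at 37 C. Each assay gives one read point: 0, 8, 16, 24, 32 or 40 h.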

[2] = qHTS RealTime-Glo MT Cell Viability Assay in HEK293 cells - 16 hour (AID 1224872); note: top concentration of the series differs between compounds; nearly all actives have a fitted effect of over 50% in size
In short: (§2)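 Homogeneous bioluminescent viability format in HEK293 cells (600 cells/well). Following 5 h at 37 C/5% CO2, 23 nL compound was pintooled; the signal was measured repeatedly during 40 h incubation.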

[3] = qHTS RealTime-Glo MT Cell Viability Assay in HepG2 cells - 8 hour (AID 1224873); note: nearly all actives have a fitted effect of over 55% in size
In short: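 HepG2 cells mixed with RealTime-Glo MT reagents (NanoLuc plus cell-permeant prosubstrate) were seeded at 600 cells/well, incubated 5 h at 37 C/5% CO2, then pinned with compounds in DMSO; nonlytic luminescence tracked viability during 40 h treatment.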

[4] = qHTS RealTime-Glo MT Cell Viability Assay in HEK293 cells - 40 hour (AID 1224874); conditions: RealTime-Glo luminescence; max response: stronger effect = lower value; note: nearly all actives have a fitted effect of over 50% in size
In short: (§3)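 Luminescence, which tracks viable cell number through reduction of the prosubstrate to a NanoLuc substrate, was read over continuous 37 C culture. Cells (600/well) were premixed with reagent and rested 5 h before 23 nL of compound in DMSO was pinned.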

[5] = A CellTox Green Cytotoxicity Assay to monitor cytotoxicity in HEK293 cells - 24 hour (AID 1224875); note: nearly all actives have a fitted effect of over 45% in size; note: potency is the fitted concentration of half-maximal effect
In short: as §1

[6] = A CellTox Green Cytotoxicity Assay to monitor cytotoxicity in HepG2 cells - 16 hour (AID 1224876); note: nearly all actives have a fitted effect of over 45% in size; note: potency is the fitted concentration of half-maximal effect
In short: (§4)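 Real-time cytotoxicity: fluorescence of a cell-impermeant cyanine dye binding DNA of dead HepG2 cells, measured repeatedly (0–40 h) during compound exposure at 37 C. Cells seeded 600/well with reagent, dosed after 5 h.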

[7] = qHTS RealTime-Glo MT Cell Viability Assay in HepG2 cells - 32 hour (AID 1224877); note: nearly all actives have a fitted effect of over 55% in size
In short: (§5)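 Cell number in HepG2 cultures estimated from NanoLuc luminescence generated by metabolic reduction of a prosubstrate by living cells. The homogeneous, nonlytic format allowed repeated reads at 0, 8, 16, 24, 32 and 40 h of compound exposure.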

[8] = A CellTox Green Cytotoxicity Assay to monitor cytotoxicity in HepG2 cells - 24 hour (AID 1224878); note: nearly all actives have a fitted effect of over 45% in size; note: potency is the fitted concentration of half-maximal effect
In short: as §4

[9] = qHTS RealTime-Glo MT Cell Viability Assay in HEK293 cells - 0 hour (AID 1224880)
In short: as §3

[10] = A CellTox Green Cytotoxicity Assay to monitor cytotoxicity in HepG2 cells - 0 hour (AID 1224882); note: nearly all actives have a fitted effect of over 35% in size
In short: as §4

[11] = A CellTox Green Cytotoxicity Assay to monitor cytotoxicity in HepG2 cells - 32 hour (AID 1224883); note: nearly all actives have a fitted effect of over 50% in size; note: potency is the fitted concentration of half-maximal effect
In short: as §4

[12] = A CellTox Green Cytotoxicity Assay to monitor cytotoxicity in HEK293 cells - 8 hour (AID 1224884); note: nearly all actives have a fitted effect of over 35% in size
In short: as §1

[13] = qHTS RealTime-Glo MT Cell Viability Assay in HepG2 cells - 16 hour (AID 1224885); note: nearly all actives have a fitted effect of over 50% in size
In short: as §5

[14] = qHTS RealTime-Glo MT Cell Viability Assay in HEK293 cells - 24 hour (AID 1224886)
In short: as §2

[15] = qHTS RealTime-Glo MT Cell Viability Assay in HEK293 cells - 8 hour (AID 1224887)
In short: as §3

[16] = A CellTox Green Cytotoxicity Assay to monitor cytotoxicity in HEK293 cells - 16 hour (AID 1224888); note: nearly all actives have a fitted effect of over 35% in size
In short: as §1

[17] = qHTS RealTime-Glo MT Cell Viability Assay in HepG2 cells - 0 hour (AID 1224889); note: nearly all actives have a fitted effect of over 50% in size
In short: as §5

[18] = A CellTox Green Cytotoxicity Assay to monitor cytotoxicity in HepG2 cells - 40 hour (AID 1224879); note: nearly all actives have a fitted effect of over 40% in size
In short: as §4

[19] = A CellTox Green Cytotoxicity Assay to monitor cytotoxicity in HEK293 cells - 32 hour (AID 1224881); note: nearly all actives have a fitted effect of over 40% in size; note: potency is the fitted concentration of half-maximal effect
In short: as §1

[20] = A CellTox Green Cytotoxicity Assay to monitor cytotoxicity in HepG2 cells - 8 hour (AID 1224890); note: nearly all actives have a fitted effect of over 45% in size
In short: as §4
% is set by controls: 0 for no effect and ±100 for the full control effect.

CC(C)=CCC[C@](C)(O)[C@@H]1CC=C(C)CC1
inactive: Potency [2] | outcome [3] | max response [4] -6.23% | Potency [5] | Potency [7] | outcome [9] | Potency [10] | Potency [12] | outcome [13] | Potency [14] | Potency [15] | Potency [16] | Potency [17]
active: Potency [1] 49 µM | Potency [6] 43.6 µM | Potency [8] 43.6 µM | Potency [11] 43.6 µM

Cc1cc2nc(N)sc2cc1C
inactive: Potency [1] | Potency [2] | outcome [3] | max response [4] -0.484% | Potency [6] | Potency [7] | Potency [8] | Potency [18] | outcome [9] | Potency [19] | Potency [10] | Potency [11] | Potency [12] | outcome [13] | Potency [14] | Potency [15] | Potency [16] | Potency [17]

NCCCN1CCN(CCCN)CC1
inactive: Potency [1] | Potency [2] | outcome [3] | max response [4] 6.33% | Potency [5] | Potency [6] | Potency [7] | outcome [9] | Potency [19] | Potency [10] | Potency [12] | outcome [13] | Potency [14] | Potency [15] | Potency [16] | Potency [17] | Potency [20]

CCCCCCCCc1ccc(S(=O)(=O)O)cc1
inactive: Potency [2] | outcome [3] | max response [4] -16.1% | Potency [7] | outcome [9] | Potency [10] | Potency [12] | outcome [13] | Potency [14] | Potency [15] | Potency [17] | Potency [20]
active: Potency [1] 54.5 µM | Potency [5] 48.6 µM | Potency [19] 54.5 µM

CCN(CC)CCNC(=O)COc1ccc(Cl)cc1
inactive: Potency [1] | Potency [2] | outcome [3] | max response [4] 2.3% | Potency [5] | Potency [7] | Potency [18] | outcome [9] | Potency [19] | Potency [10] | Potency [12] | outcome [13] | Potency [14] | Potency [15] | Potency [16] | Potency [17] | Potency [20]
